“And” between values parts separate entries of the source, which are not always exact repeats. Equal values may be shown once. Records with an inconclusive call do not appear. A call without a number means that no potency is given here. The source made the active and inactive calls. Unless noted, calls follow the shape of the dose curve; as a rule, active = well fitted curve in the direction sought with a large enough effect; inconclusive = small, poorly fitted or top-dose-only effect, or another doubt; inactive = no such curve, though single readings can be large; an effect the other way counts as inactive or inconclusive. Non-standard residues stand in square brackets, D forms with d. Residues, ends and D or L forms follow the SMILES beside them. *: point of attachment. Sta = CC(C)C[C@H](N)[C@@H](O)CC(=O)O; Isovaleryl = CC(C)CC(=O)*
Legend:
[1] = Primary qHTS for inhibitors of nuclear receptor binding SET domain protein 2 (NSD2) in an isogenic RCH-ACV NSD2 p.E1099K mutant (9B) (AID 1645876); also: nearly all actives have a fitted effect of over 70% in size; also: potency is read from the fitted curve at half-maximal effect
[2] = Primary qHTS for inhibitors of nuclear receptor binding SET domain protein 2 (NSD2) in an RCH-ACV wild type WT cells (2C) (AID 1645877); also: nearly all actives have a fitted effect of over 70% in size; also: potency is read from the fitted curve at half-maximal effect
[3] = biological target: Rap guanine nucleotide exchange factor 3 (Homo sapiens) (UniProt O95398); assay: Confirmatory qHTS for antagonist of cAMP-regulated guanine nucleotide exchange factor 3 (EPAC1) (AID 1645880); also: nearly all actives have a fitted effect of over 55% in size
Outline: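 Nucleotide exchange uses 100 nM EPAC1, 250 nM RAP1B-BODIPY-GDP and 50 uM GDP, with compounds in a concentration-titration series. After 5 min at room temperature, fluorescence (480 nm ex/540 nm em) is read every 5 min for 30 min. Data are normalized to control ATA and DMSO.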

[4] = biological target: Rap guanine nucleotide exchange factor 3 (Homo sapiens) (UniProt O95398); assay: Confirmatory qHTS for agonist of cAMP-regulated guanine nucleotide exchange factor 3 (EPAC1) (AID 1645881);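 also: EPAC1 catalysed release of BODIPY-GDP from Rap1B seen as fluorescence loss; nearly all actives have a fitted effect of over 75% in size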
[5] = biological target: Rap guanine nucleotide exchange factor 4 (Homo sapiens) (UniProt Q8WZA2); assay: Confirmatory qHTS for agonist of cAMP-regulated guanine nucleotide exchange factor 4 (EPAC2) (AID 1645884);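 also: nucleotide exchange releases bodipy-GDP from Rap1 and this lowers its fluorescence; nearly all actives have a fitted effect of over 65% in size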
[6] = NCATS anti-infectives library activity on HEK293 viability as a counter-qHTS vs the C. elegans viability qHTS (AID 1745854);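 also: HEK293 cells exposed to compounds for 24 hr before the viability read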
Outline: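 Cytotoxicity in human HEK293 cells is measured by ATP-dependent CellTiter-Glo luminescence following a 24 hr incubation with titrated library compounds at 37C. Top final concentration is 41.7 uM.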

[7] = NCATS anti-infectives library activity on the primary C. elegans qHTS viability assay (AID 1745855; calls by dose curve)
Outline: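 Viability is taken from GFP fluorescence of PE254-GFP-FLuc C. elegans imaged by laser cytometry over 7 days. Ten L1 worms per well grow at 21 °C on TOP10 E. coli capsules with titrated compound; levamisole marks toxicity.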

[8] = biological target: Metallo-beta-lactamase type 2 (Klebsiella pneumoniae) (UniProt C7C422); assay: qHTS to identify inhibitors of the New Delhi Metallo-beta-lactamase (NDM): assay validation screen against the NCATS LOPAC Collection (AID 1794843);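 also: nitrocefin turnover by NDM-1 measured as 485 nm absorbance at plateau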
Outline: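 Nitrocefin hydrolysis (50 uM substrate stock) by NDM-1, 2 nM final, was followed by 485 nm absorbance after compound preincubation; buffer was 50 mM HEPES pH 7.0, 1 uM ZnSO4, 0.01% Tween20.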

[9] = biological target: Catechol O-methyltransferase (Homo sapiens) (UniProt P21964); assay: Confirmatory Screen for Target Class Profiling of Small Molecule Inhibitors of Methyltransferases (AID 1745852; calls by dose curve; also: potency is read from the fitted curve at half-maximal effect); settings: MTase-Glo luminescence, SAH detection, recombinant enzyme, stronger effect = lower value; measured here: COMT max response unless noted
[10] = biological target: Guanidinoacetate N-methyltransferase (Homo sapiens) (UniProt Q14353); assay: as above; settings: MTase-Glo luminescence, SAH detection, recombinant enzyme; activity change, negative = inhibition: at 57.3 µM (top of the series)
[11] = biological target: Nicotinamide N-methyltransferase (Homo sapiens) (UniProt P40261); assay: as above; settings: MTase-Glo luminescence, SAH detection, recombinant enzyme, stronger effect = lower value; measured here: NNMT max response unless noted
[12] = biological target: Phenylethanolamine N-methyltransferase (Homo sapiens) (UniProt P11086); assay: as above; settings: MTase-Glo luminescence, SAH detection, recombinant enzyme, stronger effect = lower value; measured here: PNMT max response unless noted
Phenylethanolamine N-methyltransferase (Homo sapiens), sequence (P11086 whole entry, looked up): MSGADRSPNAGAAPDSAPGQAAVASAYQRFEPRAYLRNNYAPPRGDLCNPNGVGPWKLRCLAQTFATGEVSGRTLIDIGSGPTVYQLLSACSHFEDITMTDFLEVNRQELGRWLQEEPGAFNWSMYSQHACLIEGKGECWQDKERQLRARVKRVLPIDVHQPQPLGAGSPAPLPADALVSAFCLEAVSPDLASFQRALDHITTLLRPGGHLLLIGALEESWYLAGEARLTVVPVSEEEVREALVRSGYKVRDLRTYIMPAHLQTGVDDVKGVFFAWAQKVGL

Rap guanine nucleotide exchange factor 3 (Homo sapiens), sequence (O95398 whole entry, looked up): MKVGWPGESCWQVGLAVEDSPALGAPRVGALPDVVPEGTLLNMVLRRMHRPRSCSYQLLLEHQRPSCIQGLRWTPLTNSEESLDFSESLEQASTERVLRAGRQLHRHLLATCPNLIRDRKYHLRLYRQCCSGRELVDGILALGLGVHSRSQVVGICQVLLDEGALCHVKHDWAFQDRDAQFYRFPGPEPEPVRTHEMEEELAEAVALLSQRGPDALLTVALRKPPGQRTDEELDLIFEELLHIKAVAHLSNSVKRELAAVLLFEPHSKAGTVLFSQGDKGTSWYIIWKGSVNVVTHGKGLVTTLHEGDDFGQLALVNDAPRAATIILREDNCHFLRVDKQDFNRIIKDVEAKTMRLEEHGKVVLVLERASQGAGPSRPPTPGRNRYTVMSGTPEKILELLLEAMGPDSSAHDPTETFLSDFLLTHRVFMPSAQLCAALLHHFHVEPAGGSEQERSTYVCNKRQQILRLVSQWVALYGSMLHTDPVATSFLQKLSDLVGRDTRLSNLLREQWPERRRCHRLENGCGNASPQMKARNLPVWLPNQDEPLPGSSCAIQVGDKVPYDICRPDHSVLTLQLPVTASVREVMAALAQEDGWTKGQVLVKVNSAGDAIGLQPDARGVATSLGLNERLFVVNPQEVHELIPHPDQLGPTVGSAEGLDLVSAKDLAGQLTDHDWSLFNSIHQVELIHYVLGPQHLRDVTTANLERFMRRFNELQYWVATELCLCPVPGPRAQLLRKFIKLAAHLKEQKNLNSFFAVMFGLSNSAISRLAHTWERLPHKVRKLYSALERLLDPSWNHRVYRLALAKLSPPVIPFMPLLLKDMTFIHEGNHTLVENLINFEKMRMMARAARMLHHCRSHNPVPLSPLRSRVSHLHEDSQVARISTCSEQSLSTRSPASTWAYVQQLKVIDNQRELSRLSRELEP
Metallo-beta-lactamase type 2 (Klebsiella pneumoniae), sequence (C7C422 whole entry, looked up): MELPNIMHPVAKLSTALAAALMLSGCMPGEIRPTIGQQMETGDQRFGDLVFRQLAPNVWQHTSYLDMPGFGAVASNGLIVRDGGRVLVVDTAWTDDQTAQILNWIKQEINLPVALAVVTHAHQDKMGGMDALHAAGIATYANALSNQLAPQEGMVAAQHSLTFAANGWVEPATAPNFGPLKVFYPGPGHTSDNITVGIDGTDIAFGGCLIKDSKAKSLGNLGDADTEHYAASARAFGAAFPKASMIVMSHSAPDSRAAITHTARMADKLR
Rap guanine nucleotide exchange factor 4 (Homo sapiens), sequence (Q8WZA2 whole entry, looked up): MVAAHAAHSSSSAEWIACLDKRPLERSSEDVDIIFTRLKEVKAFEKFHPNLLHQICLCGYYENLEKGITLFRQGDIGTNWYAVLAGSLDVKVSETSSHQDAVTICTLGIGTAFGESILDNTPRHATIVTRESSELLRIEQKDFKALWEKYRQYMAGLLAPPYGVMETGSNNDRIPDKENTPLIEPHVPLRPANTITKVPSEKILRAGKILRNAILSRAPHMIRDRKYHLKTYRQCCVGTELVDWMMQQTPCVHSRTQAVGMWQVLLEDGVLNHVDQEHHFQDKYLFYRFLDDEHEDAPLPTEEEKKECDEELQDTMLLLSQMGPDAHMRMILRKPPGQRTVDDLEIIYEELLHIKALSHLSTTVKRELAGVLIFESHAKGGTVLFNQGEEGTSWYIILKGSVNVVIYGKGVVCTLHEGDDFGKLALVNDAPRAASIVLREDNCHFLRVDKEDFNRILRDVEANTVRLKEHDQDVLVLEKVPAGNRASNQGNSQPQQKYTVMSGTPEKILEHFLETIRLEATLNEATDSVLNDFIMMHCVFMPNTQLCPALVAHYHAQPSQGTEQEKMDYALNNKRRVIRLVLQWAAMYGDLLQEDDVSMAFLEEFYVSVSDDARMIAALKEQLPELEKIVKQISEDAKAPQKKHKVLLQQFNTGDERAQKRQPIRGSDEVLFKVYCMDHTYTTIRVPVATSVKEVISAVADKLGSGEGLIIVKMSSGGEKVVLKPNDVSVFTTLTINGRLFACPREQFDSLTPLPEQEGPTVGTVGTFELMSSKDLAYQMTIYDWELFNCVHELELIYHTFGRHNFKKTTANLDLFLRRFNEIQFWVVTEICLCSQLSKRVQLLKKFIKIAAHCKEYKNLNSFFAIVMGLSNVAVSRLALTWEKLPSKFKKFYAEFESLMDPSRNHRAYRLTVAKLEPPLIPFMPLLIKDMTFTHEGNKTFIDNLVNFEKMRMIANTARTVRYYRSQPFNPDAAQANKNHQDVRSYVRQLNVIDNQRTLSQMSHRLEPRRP
Catechol O-methyltransferase (Homo sapiens), sequence (P21964 whole entry, looked up): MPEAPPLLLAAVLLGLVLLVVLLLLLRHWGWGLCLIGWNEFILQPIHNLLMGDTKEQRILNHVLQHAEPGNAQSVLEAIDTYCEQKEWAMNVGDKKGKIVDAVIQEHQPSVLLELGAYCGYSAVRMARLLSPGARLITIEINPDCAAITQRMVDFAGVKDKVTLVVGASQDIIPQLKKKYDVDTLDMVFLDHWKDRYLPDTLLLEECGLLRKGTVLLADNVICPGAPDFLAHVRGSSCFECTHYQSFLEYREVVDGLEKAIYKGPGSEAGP
Nicotinamide N-methyltransferase (Homo sapiens), sequence (P40261 whole entry, looked up): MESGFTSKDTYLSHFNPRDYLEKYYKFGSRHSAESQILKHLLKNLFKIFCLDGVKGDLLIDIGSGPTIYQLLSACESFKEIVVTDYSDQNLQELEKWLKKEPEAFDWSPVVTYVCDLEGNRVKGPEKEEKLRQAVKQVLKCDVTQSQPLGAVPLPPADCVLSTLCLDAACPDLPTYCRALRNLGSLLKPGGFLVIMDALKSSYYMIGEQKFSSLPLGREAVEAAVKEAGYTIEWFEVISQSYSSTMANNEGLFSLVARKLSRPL

## COC(=O)C1=C(C)NC(C)=C(C(=O)OCCCN2CCC(c3ccccc3)(c3ccccc3)CC2)C1c1cccc([N+](=O)[O-])c1 (stereo not given)
[1]
  Potency: 7.42 µM (active) and 7.5 µM (active)
[2]
  Potency: 6.61 µM (active) and 5.96 µM (active)
[3]
  Potency: inactive
[4]
  outcome: inactive
[5]
  outcome: inactive

## CC(C)(S)[C@@H](N)C(=O)O
[1]
  outcome: inactive [at 4.96 µM]
[2]
  outcome: inactive [at 4.96 µM]

## CC(C)CC(=O)N[C@H](C(=O)N[C@H](C(=O)N[C@@H](CC(C)C)[C@@H](O)CC(=O)N[C@@H](C)C(=O)N[C@@H](CC(C)C)[C@@H](O)CC(=O)O)C(C)C)C(C)C (Isovaleryl-VV[Sta]A[Sta]-OH)
[1]
  Potency: inactive
[2]
  Potency: inactive
[6]
  outcome: inactive

## CCOC(=O)C1=C[C@@H](OC(CC)CC)[C@H](NC(C)=O)[C@@H](N)C1
[1]
  Potency: inactive
[2]
  Potency: inactive
[6]
  outcome: inactive
[7]
  Potency: inactive

## Cc1cc(Cl)ccc1OCCCC(=O)NO
[1]
  Potency: 1.48 µM (active)
[2]
  Potency: 1.66 µM (active)
[6]
  outcome: inactive
[8]
  outcome: inactive

## S=c1nc[nH]c2nc[nH]c12
[1]
  Potency: 944 nM (active) and 2.63 µM (active)
[2]
  Potency: 668 nM (active) and 1.66 µM (active)
[7]
  Potency: inactive

## CNC[C@H](O)c1ccc(O)c(O)c1
[1]
  Potency: inactive
[2]
  Potency: inactive
[8]
  outcome: inactive

## COc1cc(Nc2c(C#N)cnc3cc(OCCCN4CCN(C)CC4)c(OC)cc23)c(Cl)cc1Cl
[1]
  Potency: 596 nM (active) and 1.63 µM (active) and 1.32 µM (active)
[2]
  Potency: 531 nM (active) and 1.63 µM (active) and 1.48 µM (active)
[9]
  activity: -94.4%
[10]
  Potency: 12.1 µM (active)
[11]
  activity: -86.9%
[12]
  activity: -96.9%
